In PubChem BioAssay (NCATS):
Where “and” joins values, the source holds several entries; their conditions need not be identical. Equal entries are not always repeated. Records with an inconclusive call do not appear. Values without a mark were called inactive. Calls follow the shape of the dose curve; as a rule, active = well fitted inhibition curve with a large enough effect; inconclusive = small, poorly fitted or top-dose-only effect; inactive = flat fitted curve, though single readings scatter. *1 amine or outer side, *2 acyl side, *3 side chain or, on linkers, in order; H or OH if unused. Where a SMILES comes first, the peptide text is derived from it. Bridges are numbered along the chain shown (N, C = ends). [ ]: non-standard residue; d: D form. The star is where a group is joined. X5 = NC1=N[C@@H]([C@H](N[*:1])C(=O)[*:2])C[C@H](O)N1; ΔAla(Z-3-ureido) = NC(=O)N/C=C(\N)C(=O)O; β3hOrn = NCCC[C@H](N)CC(=O)*; X2 = CC[C@H](C)CCCCC(=O)*; Dab = NCC[C@H](N)C(=O)O; Dap = NC[C@H](N)C(=O)O
% is scaled to controls: 0 for no effect and ±100 for the full control effect.

What follows are compounds tested on KB-3-1 (assay: Cytotoxic Profiling of Annotated Libraries Using Quantitative High-Throughput Screening (AID 1296008; also: nearly all actives have a fitted effect of over 60% in size)). Details: Five cell lines viability, CellTiter-Glo ATP luminescence, 48-72 h; max response: stronger effect = lower value.
Procedure, shortened: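 Cells exposed to compounds for 48 or 72 hr at 37 degrees Celsius. Viability read as ATP-coupled luminescence with CellTiter-Glo after 10 min at room temperature.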
Work on `CCCCCCCCCCCCCCCCCCOCC(COP(=O)([O-])OCC[N+](C)(C)C)OC` (stereo not drawn) yielded a max response of 0.811%. With `CO/N=C(\C(=O)N[C@@H]1C(=O)N2C(C(=O)[O-])=C(C[n+]3ccc(N)n3CCO)CS[C@H]12)c1csc(N)n1` the max response was 5.24%. `CCc1cn([C@H]2C[C@H](O)[C@@H](CO)O2)c(=O)[nH]c1=O` gave a max response of 5.47%. Compound `NC(=O)c1ccc[n+]([C@@H]2O[C@H](COP(=O)([O-])OP(=O)(O)OC[C@H]3O[C@@H](n4cnc5c(N)ncnc54)[C@H](O)[C@@H]3O)[C@@H](O)[C@H]2O)c1` has a max response of -2.72%. In the case of `OC[C@H]1OC([S-])[C@H](O)[C@@H](O)[C@@H]1O.[Au+]` (stereo partly drawn), the max response was 5.78%. In the case of `CO/N=C(\C(=O)N[C@@H]1C(=O)N2C(C(=O)O)=C(C[N+]3(C)CCCC3)CS[C@H]12)c1csc(N)n1`, the max response was 2.85%. In the case of `C[C@@H]1NC(=O)[C@@H](N)CNC(=O)[C@H](C2CCNC(N)=N2)NC(=O)/C(=C/NC(N)=O)NC(=O)[C@H](CNC(=O)C[C@@H](N)CCCN)NC1=O` (stereo partly drawn), the max response was -2.35% and -9.97%. `NC(=O)OCC(O)COc1ccc(Cl)cc1` (stereo not drawn) gave a max response of 15.4%. `NCCC[C@H](N)CC(=O)N[C@H]1CNC(=O)[C@H]([C@H]2C[C@H](O)NC(N)=N2)NC(=O)/C(=C/NC(N)=O)NC(=O)[C@H](CO)NC(=O)[C@H](CO)NC1=O` (β3hOrn-[Dap]SS[ΔAla(Z-3-ureido)][X5]; lactam 1-C) showed a max response of -0.188%. With `CC[C@H]1NC(=O)[C@@H](NC(=O)c2ncccc2O)[C@@H](C)OC(=O)[C@H](c2ccccc2)NC(=O)[C@@H]2CC(=O)CCN2C(=O)[C@H](Cc2ccccc2)N(C)C(=O)[C@@H]2CCCN2C1=O` the max response was 2%. Compound `CC[C@H](C)CCCCC(=O)N[C@@H](CCN)C(=O)N[C@H](C(=O)N[C@@H](CCN)C(=O)N[C@H]1CCNC(=O)[C@@H]([C@H](C)O)NC(=O)[C@H](CCN)NC(=O)[C@H](CCN)NC(=O)[C@H](CC(C)C)NC(=O)[C@@H](CC(C)C)NC(=O)[C@H](CCN)NC1=O)[C@@H](C)O` (X2-[Dab]T[Dab][Dab][Dab][dL]L[Dab][Dab][dT]; lactam 4-C) has a max response of -9.96%. `O=C1c2c(O)cccc2[C@H]([C@@H]2O[C@H](CO)[C@@H](O)[C@H](O)[C@H]2O)c2cc(CO)cc(O)c21` showed a max response of 8.29%. In the case of `C=Cc1c(C)c2cc3nc(cc4[nH]c(cc5nc(cc1[nH]2)C(C)=C5CCC(=O)OC)c(CCC(=O)O)c4C)[C@@]1(C)C3=CC=C(C(=O)OC)[C@H]1C(=O)OC`, the max response was -15.7%. `O=C(O)c1cc(O)c2c(c1)[C@H]([C@H]1c3cc(C(=O)O)cc(O)c3C(=O)c3c(O[C@@H]4O[C@H](CO)[C@@H](O)[C@H](O)[C@H]4O)cccc31)c1cccc(O[C@@H]3O[C@H](CO)[C@@H](O)[C@H](O)[C@H]3O)c1C2=O` showed a max response of -13.8%. Compound `CCC[C@@H]1C[C@@H](C(=O)N[C@@H]([C@H]2O[C@H](SC)[C@H](O)[C@@H](O)[C@H]2O)[C@H](C)Cl)N(C)C1` has a max response of 4.39%. `CC(C)[C@@H](C)/C=C/[C@@H](C)[C@H]1CC[C@H]2/C(=C/C=C3\C[C@@H](O)CC[C@@H]3C)CCC[C@]12C` gave a max response of 8.4%. `CCCCCCCCCCCCCCCC(=O)OC[C@@H](O)[C@H]1OC[C@H](O)[C@H]1O` gave a max response of -3.59%. `CC(=NCc1ccccc1)c1ccccc1O` showed a max response of -11.4%. `CC(C)CN(C[C@@H](O)[C@H](Cc1ccccc1)NC(=O)O[C@@H]1CCOC1)S(=O)(=O)c1ccc(N)cc1` showed a max response of 0.899%. For `CC[C@H]1OC(=O)C[C@@H](O)[C@H](C)[C@@H](O[C@@H]2O[C@H](C)[C@@H](O[C@H]3C[C@@](C)(O)[C@@H](O)[C@H](C)O3)[C@H](N(C)C)[C@H]2O)[C@@H](CC=O)C[C@@H](C)C(=O)/C=C/C(C)=C/[C@@H]1CO[C@@H]1O[C@H](C)[C@@H](O)[C@@H](OC)[C@H]1OC`, the max response was 31.7% and -4.31%. For `CC(C)(CO)[C@@H](O)C(=O)NCCCC(=O)O`, the max response was -10.7%. For `CO/N=C(\C(=O)N[C@@H]1C(=O)N2C(C(=O)O)=CCS[C@H]12)c1csc(N)n1`, the max response was 1.16%. In the case of `CC(C)C[C@@H](NC(=O)[C@@H](O)[C@H](N)Cc1ccccc1)C(=O)O`, the max response was 11%. `O=C(O)CN(CC(=O)O)CC1=CC2C(=CC1=O)Oc1cc(O)c(CN(CC(=O)O)CC(=O)O)cc1C21OC(=O)c2ccccc21` (stereo not drawn) was tested, and the max response was -3.16%. H-RKDVY-OH gave a max response of -14.8%. In the case of `NC(=O)c1cc[n+](CC2=C(C(=O)O)N3C(=O)[C@@H](NC(=O)C(c4ccccc4)S(=O)(=O)[O-])[C@H]3SC2)cc1` (stereo partly drawn), the max response was 1.04%. `CC(C)CCC[C@@H](C)[C@H]1CC(=O)C2=C3CC[C@H]4C[C@@H](O)CC[C@]4(C)[C@H]3CC[C@@]21C` was tested, and the max response was -6.65%. Work on `CC(C)CN(C[C@@H](OP(=O)(O)O)[C@H](Cc1ccccc1)NC(=O)O[C@H]1CCOC1)S(=O)(=O)c1ccc(N)cc1` yielded a max response of 1.96%.
